Reference: PubChem BioAssay
For part of these data: Measured potencies and affinities stand elsewhere. Calls of active or inactive are those of the source.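 How the source made its calls, unless noted: active means compound raising the membrane signal above positive-control mean plus 3 SD in both repeats, and a primary screen hit; inactive means the rest.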

Columns and labels:
[1] = tested on: TRPC4 beta (transient receptor potential cation channel C4), mouse; test: TRPC4 cation channel opening, retest – cell-based, Fluo4 calcium, HEK293 TRPC4beta/mu-opioid, duplicates, 10 µM, confirmation (AID 2426;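 active means fluorescence ratio normalized to control raised more than 50% in primary screen plus both repeat runs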;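 on activation: percent rise of integrated ratio over buffer wells lacking compound which define 0%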); settings: Fluo4 calcium fluorescence, at 10 µM; stronger effect = higher value
[2] = tested on: transient receptor potential cation channel C4 beta (TRPC4), mouse; test: TRPC4 cation channel opening, second retest – cell-based, second round, Fluo4, HEK293 TRPC4beta/mu-opioid, 1 µM, confirmation (AID 2461;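 active means primary screen active and over 50% activation in each of two duplicate runs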;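 on activation: 0% = wells without test compound as baseline of integrated fluorescence ratio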); settings: Fluo4 calcium fluorescence, at 1 µM; stronger effect = higher value
[3] = tested on: TRPC4 (transient receptor potential cation channel C4 beta), mouse; test: potentiation of DAMGO EC20 TRPC4 response – cell-based, second round, Fluo-4, HEK293 TRPC4beta/mu-opioid, 1 µM, confirmation (AID 2554;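 active means primary screen hit whose fluorescence ratio, in both repeats, exceeds the weak agonist control mean by 3 SD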); settings: DAMGO EC20, Fluo-4 calcium flux, at 1 µM; stronger effect = higher value
[4] = tested on: TRPC4 beta (transient receptor potential cation channel C4), mouse; test: potentiation of DAMGO EC20 TRPC4 response – cell-based, Fluo-4, HEK293 TRPC4beta/mu-opioid, confirmation (AID 2555;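 active means primary screen hit whose calcium fluorescence ratio, in both repeats, exceeds the weak agonist control mean by 3 SD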); settings: DAMGO EC20, Fluo-4 calcium flux, at 10 µM; stronger effect = higher value
[5] = target: Short transient receptor potential channel 4 (Mus musculus) (UniProt Q9QUQ5); test: blockers of DAMGO-evoked TRPC4 calcium flux – cell-based, Fluo4, HEK293 TRPC4beta/mu-opioid, confirmation (AID 2636;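 active means calcium signal cut by more than 3 SD below the full-agonist control yet still positive, in both repeats and the earlier primary screen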); settings: at 10 µM; stronger effect = higher value
Short transient receptor potential channel 4 (Mus musculus), sequence (Q9QUQ5 whole entry, looked up): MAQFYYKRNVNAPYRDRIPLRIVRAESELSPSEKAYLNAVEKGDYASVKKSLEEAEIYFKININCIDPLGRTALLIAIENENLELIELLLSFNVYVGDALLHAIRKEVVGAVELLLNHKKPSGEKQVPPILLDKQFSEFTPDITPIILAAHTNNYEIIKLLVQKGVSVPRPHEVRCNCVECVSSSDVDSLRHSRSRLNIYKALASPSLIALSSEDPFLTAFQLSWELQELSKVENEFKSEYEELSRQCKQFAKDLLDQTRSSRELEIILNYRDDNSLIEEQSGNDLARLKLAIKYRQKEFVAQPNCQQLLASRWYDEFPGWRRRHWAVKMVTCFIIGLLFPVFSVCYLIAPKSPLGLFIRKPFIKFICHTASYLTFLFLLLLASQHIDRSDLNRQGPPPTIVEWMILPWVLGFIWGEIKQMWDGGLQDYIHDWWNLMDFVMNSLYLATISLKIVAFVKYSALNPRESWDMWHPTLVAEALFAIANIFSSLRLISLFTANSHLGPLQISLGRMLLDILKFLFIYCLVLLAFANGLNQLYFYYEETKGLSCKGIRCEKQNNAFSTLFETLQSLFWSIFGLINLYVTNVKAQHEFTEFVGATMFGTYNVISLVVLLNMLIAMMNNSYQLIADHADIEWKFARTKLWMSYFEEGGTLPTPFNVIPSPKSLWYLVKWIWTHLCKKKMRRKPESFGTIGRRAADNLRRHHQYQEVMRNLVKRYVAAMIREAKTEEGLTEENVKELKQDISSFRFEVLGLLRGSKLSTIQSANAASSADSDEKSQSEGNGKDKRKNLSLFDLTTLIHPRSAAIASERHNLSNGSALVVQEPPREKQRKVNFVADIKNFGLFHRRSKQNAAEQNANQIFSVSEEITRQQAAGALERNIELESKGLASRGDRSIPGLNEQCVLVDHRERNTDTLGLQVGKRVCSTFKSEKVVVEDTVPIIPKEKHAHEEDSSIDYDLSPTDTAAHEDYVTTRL

[6] = target: Short transient receptor potential channel 4 (Mus musculus) (UniProt Q9QUQ5); test: blockers of DAMGO-evoked TRPC4 calcium flux – cell-based, second round, Fluo4, HEK293 TRPC4beta/mu-opioid, 1 µM, confirmation (AID 2637;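 active means calcium signal ratio cut to more than 3 SD under the fully stimulated control mean yet still positive, in both repeats and the primary screen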); settings: at 1 µM; stronger effect = higher value
[7] = target: Short transient receptor potential channel 4 (Mus musculus) (UniProt Q9QUQ5); test: potentiation of DAMGO-evoked TRPC4 calcium signal – cell-based, HEK293 TRPC4/mu-opioid, Fluo-4 calcium, EC20 DAMGO, dose response (AID 434941;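 active means earlier screen potentiator hit that boosts the TRPC4 ion channel at some dose, with a dose response; inactive means no potentiation, no dose response, or not a prior hit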;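 further: calcium entry triggered by an EC20 dose of DAMGO at the co-expressed mu-opioid receptor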)
[8] = target: Short transient receptor potential channel 4 (Mus musculus) (UniProt Q9QUQ5); test: block of DAMGO-driven TRPC4 calcium entry – cell-based, HEK293 TRPC4/mu-opioid, Fluo-4 calcium, dose response (AID 434942;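 active means primary screen inhibitor hit that blocks the TRPC4 channel at some tested dose, yielding a dose curve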)
[9] = target: Short transient receptor potential channel 6 (Mus musculus) (UniProt Q61143); test: TRPC6 blockade by TRPC4 inhibitor hits – cell-based, HEK293, membrane potential dye, duplicate, selectivity assay for TRPC4 inhibitor project, confirmation (AID 434948;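 active means active in primary screen and both duplicates, each dropping signal beyond three positive-control SD with fluorescence still positive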); settings: HEK293 TRPC6, membrane potential dye fluorescence, at 10 µM, stimulated with maximal-effect acetylcholine; stronger effect = higher value
Short transient receptor potential channel 6 (Mus musculus), sequence (Q61143 whole entry, looked up): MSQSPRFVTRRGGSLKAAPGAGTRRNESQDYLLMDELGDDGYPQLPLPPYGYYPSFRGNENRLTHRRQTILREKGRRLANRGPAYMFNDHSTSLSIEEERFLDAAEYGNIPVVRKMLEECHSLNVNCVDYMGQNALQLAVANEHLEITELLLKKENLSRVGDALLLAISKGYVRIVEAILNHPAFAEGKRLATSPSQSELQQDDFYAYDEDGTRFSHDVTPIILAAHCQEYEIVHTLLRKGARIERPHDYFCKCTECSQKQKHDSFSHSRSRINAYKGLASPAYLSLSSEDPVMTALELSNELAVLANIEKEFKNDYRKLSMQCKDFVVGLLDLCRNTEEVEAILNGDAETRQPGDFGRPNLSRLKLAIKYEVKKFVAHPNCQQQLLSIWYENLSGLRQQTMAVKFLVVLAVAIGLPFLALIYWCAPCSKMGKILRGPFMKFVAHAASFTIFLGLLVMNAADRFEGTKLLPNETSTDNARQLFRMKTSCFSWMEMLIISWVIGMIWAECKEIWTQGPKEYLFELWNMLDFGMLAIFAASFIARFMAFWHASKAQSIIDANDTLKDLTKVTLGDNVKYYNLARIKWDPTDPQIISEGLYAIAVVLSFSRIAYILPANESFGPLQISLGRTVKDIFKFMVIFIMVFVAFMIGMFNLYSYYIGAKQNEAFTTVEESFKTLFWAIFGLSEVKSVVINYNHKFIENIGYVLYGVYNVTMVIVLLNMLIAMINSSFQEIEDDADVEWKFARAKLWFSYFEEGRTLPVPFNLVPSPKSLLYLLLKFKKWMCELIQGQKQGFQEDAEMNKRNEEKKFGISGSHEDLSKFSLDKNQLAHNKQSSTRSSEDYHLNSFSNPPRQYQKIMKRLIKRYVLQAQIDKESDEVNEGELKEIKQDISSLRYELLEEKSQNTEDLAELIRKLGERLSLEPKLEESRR

[10] = target: Short transient receptor potential channel 6 (Mus musculus) (UniProt Q61143); test: TRPC6 opening by TRPC4 activator hits – cell-based, HEK293, membrane potential dye, duplicate, selectivity assay for TRPC4 activator project, confirmation (AID 434950;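 active means membrane potential signal rise above negative control mean plus 3 SD in both duplicates, also active in the earlier TRPC4 screen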;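 on activation: 0% = buffer only wells and 100% = acetylcholine maximal-effect wells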); settings: HEK293 TRPC6, membrane potential fluorescence, at 10 µM; activation: stronger effect = higher value; outcome: activation
[11] = target: Short transient receptor potential channel 6 (Mus musculus) (UniProt Q61143); test: positive modulators of mouse TRPC6 channel – HEK293 cells, membrane potential dye, duplicate, selectivity assay for TRPC4 potentiator project, confirmation (AID 434952); settings: HEK293 TRPC6, membrane potential dye fluorescence, at 10 µM, maximal acetylcholine added after compound; stronger effect = higher value
[12] = target: Short transient receptor potential channel 4 (Mus musculus) (UniProt Q9QUQ5); test: calcium flux activators in TRPC4/5HT1a cells, counter-screen for TRPC4 activator project, cell-based, second counter screen, HEK293 TRPC4/5HT1a, Fluo-4 (AID 434977;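 active means calcium signal rise above buffer-control mean plus 5 SD in both duplicates, and also a hit in the primary screen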;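 on activation: plate controls were assay buffer for no effect and maximal serotonin response for full effect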); settings: Fluo-4 calcium flux, at 10 µM; stronger effect = higher value
[13] = serotonin-gated TRPC4 signal block – cell-based, second counter screen, HEK293 TRPC4/5HT1a, Fluo-4, counter-screen for TRPC4 inhibitor project, confirmation (AID 434978;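 active means primary screen active whose calcium signal fell more than 3 SD beyond the full-serotonin control mean in both duplicate plates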;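 further: serotonin given first at submaximal then at maximal dose after compound preincubation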); settings: Fluo-4 calcium flux, at 10 µM, serotonin added to trigger calcium flux; stronger effect = higher value
[14] = tested on: TRPC4 (mouse), co-expressed with 5HT1a in HEK293; test: enhancement of serotonin-evoked TRPC4 response – cell-based, second counter screen, HEK293 TRPC4/5HT1a, Fluo-4, counter-screen for TRPC4 potentiator project, confirmation (AID 434979;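 active means signal rise over 3 SD above mean of control wells given weak agonist, in both repeats and first screen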); settings: Fluo-4 calcium flux, at 10 µM, serotonin added at its EC20 dose; stronger effect = higher value
[15] = nonspecific calcium rise without TRPC4 – cell-based, HEK293 mu-opioid receptor line, counter-screen for TRPC4 activator project, confirmation (AID 449723;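 active means hit in primary screen, with calcium signal over 5 SD above buffer well mean in both duplicates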;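 further: counter screen cells carry the mu-opioid receptor alone and lack TRPC4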); settings: HEK293 mu-opioid cells, Fluo-4 calcium fluorescence, at 10 µM; stronger effect = higher value
[16] = nonspecific potentiation of DAMGO calcium response – cell-based, HEK293 mu-opioid receptor line, counter-screen for TRPC4 allosteric potentiator project, confirmation (AID 449724;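 active means calcium signal rise more than 3 SD above the low-dose agonist control mean, in both duplicate plates and the primary screen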); settings: HEK293 mu-opioid receptor cells, Fluo-4 calcium flux, at 10 µM, compound added before EC20 DAMGO stimulus; stronger effect = higher value

Measured: activation

CCOC(=O)C1(CCOc2ccccc2)CCN(Cc2ccc(OC)c(O)c2)CC1
active: [1] 207% | [2] 80% | [10] 66.5%
inactive: all other assays above

COc1ccc(C(CNC(=O)C(C)c2ccc3cc(OC)ccc3c2)N(C)C)cc1 (stereo not given)
active: [1] 243% | [2] 98% | [10] 63% | [12] 8.72%
inactive: all other assays above

COc1ccc(C(CNC(=O)c2cc(SC)ccc2Cl)N(C)C)cc1 (stereo not given)
active: [1] 103% | [2] 77% | [10] 65%
inactive: all other assays above

Cc1ccc2[nH]c3c(=O)n(CCc4cnc[nH]4)cnc3c2c1
active: [1] 126% | [10] 27.5% | [12] 33.2%
inactive: all other assays above

Cc1ccc2oc(=O)c3cnn(CC(=O)NC4CCN(Cc5ccccc5)CC4)c3c2c1
active: [1] 68%
inactive: all other assays above

CCCC(=O)N1CCc2cc(-c3nc(N)sc3C)ccc21
active: [1] 62%
inactive: all other assays above

CN(C)C(CNC(=O)Cc1cccc(C(F)(F)F)c1)c1ccco1 (stereo not given)
active: [1] 83% | [10] 29%
inactive: all other assays above

Cc1ccc(C)c(OCCCCCn2ccnc2)c1
active: [1] 174% | [10] 49% | [12] 25.7%
inactive: all other assays above

Cc1cc(-c2nn(-c3ccccc3F)cc2CNCCc2cnc[nH]2)c(C)s1
active: [1] 89% | [2] 87% | [12] 39.8%
inactive: all other assays above

CN1CCCC(OC(=O)c2cc(Cl)cc(Cl)c2)C1 (stereo not given)
active: [1] 186% | [2] 112% | [10] 38.5% | [12] 67.9%
inactive: all other assays above

OCCNCCSc1ccc(Cl)cc1
active: [1] 82% | [10] 39.5% | [12] 22.3%
inactive: all other assays above

CN(C)C(CNC(=S)Nc1ccc(F)cc1)c1cccnc1 (stereo not given)
active: [1] 95% | [2] 82% | [10] 28.5%
inactive: all other assays above

COc1ccccc1N1CCN(C(c2cccs2)C(C)NC(=O)c2cccs2)CC1 (stereo not given)
active: [10] 23.5%
inactive: all other assays above

CC(NCCC1(Cc2ccccc2Cl)CCOC(C)(C)C1)c1cccs1 (stereo not given)
active: [1] 89%
inactive: all other assays above

Cc1cc(OCCCn2ccnc2)cc(C)c1Cl
active: [1] 67% | [10] 47.5% | [12] 15.8%
inactive: all other assays above
